# The source made the active and inactive calls. Rule for the calls: active = hit-call score of the fitted dose curve at least 0.9, where 1 is the maximum; inactive = score below 0.9.
# Key:
# [1] = ATG_GRE_CIS: Attagene CIS-FACTORIAL HepG2 Assay for human Glucocorticoid Response Elements (GRE) (AID 2282947); details: HepG2 GRE cis-reporter, Attagene multiplex mRNA; actives raise or lower the signal
# Outline: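 Following 24 h chemical exposure of transiently transfected HepG2 cells, total RNA was reverse-transcribed and reporter cDNA amplified, fluorescently labelled and sized by capillary electrophoresis. Signal gain or loss was fitted relative to DMSO vehicle.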
# [2] = ATG_ISRE_CIS: Attagene CIS-FACTORIAL HepG2 Assay for human Interferon Regulatory Factor 1 (IRF1) binding to an Interferon-Stimulated Response Element (ISRE) (AID 2282948); details: HepG2 ISRE cis-reporter (Attagene), mRNA transcription readout; actives raise or lower the signal
# Outline: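 Cell-based cis-reporter assay; HepG2; 24 h exposure; reporter mRNA by RT-PCR plus capillary electrophoresis fluorescence; activity in either direction scored relative to DMSO.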
# [3] = ATG_M_32_CIS: Attagene CIS-FACTORIAL HepG2 Assay for M32 Transcription Factor (Internal Marker) (AID 2282949); details: HepG2 Attagene cis-factorial M32 reporter, mRNA; actives raise or lower the signal;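 note: background control marker of the multiplexed CIS panel rather than a real target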
# Outline: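 Fluorescent capillary electrophoresis peaks of HpaI-digested, FAM-labelled RT-PCR reporter products give the signal. Source: transiently transfected human liver HepG2 cells, 24 h after chemical dosing; bidirectional fitting against DMSO.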
# [4] = ATG_M_06_CIS: Attagene CIS-FACTORIAL HepG2 Assay for M06 Transcription Factor (Internal Marker) (AID 2282950); details: HepG2 Attagene CIS-FACTORIAL M06 internal marker reporter; actives raise or lower the signal
# Outline: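 Fluorescence-labelled RT-PCR products from cis-promoter reporter units, cut with HpaI and resolved by capillary electrophoresis, give the signal. Cells are human HepG2, dosed for 24 h. Serves as background control, fitted relative to DMSO.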
# [5] = target: Hypoxia-inducible factor 1-alpha (Homo sapiens) (UniProt Q16665); test: ATG_HIF1a_CIS: Attagene CIS-FACTORIAL HepG2 Assay for human Hypoxia Inducible Factor 1 (HIF1A) (AID 2282951); details: HepG2 Attagene cis-factorial HIF1a reporter transcription; actives raise or lower the signal
# Sequence of Hypoxia-inducible factor 1-alpha (Homo sapiens) (Q16665 whole entry, looked up, the tested form may be a part): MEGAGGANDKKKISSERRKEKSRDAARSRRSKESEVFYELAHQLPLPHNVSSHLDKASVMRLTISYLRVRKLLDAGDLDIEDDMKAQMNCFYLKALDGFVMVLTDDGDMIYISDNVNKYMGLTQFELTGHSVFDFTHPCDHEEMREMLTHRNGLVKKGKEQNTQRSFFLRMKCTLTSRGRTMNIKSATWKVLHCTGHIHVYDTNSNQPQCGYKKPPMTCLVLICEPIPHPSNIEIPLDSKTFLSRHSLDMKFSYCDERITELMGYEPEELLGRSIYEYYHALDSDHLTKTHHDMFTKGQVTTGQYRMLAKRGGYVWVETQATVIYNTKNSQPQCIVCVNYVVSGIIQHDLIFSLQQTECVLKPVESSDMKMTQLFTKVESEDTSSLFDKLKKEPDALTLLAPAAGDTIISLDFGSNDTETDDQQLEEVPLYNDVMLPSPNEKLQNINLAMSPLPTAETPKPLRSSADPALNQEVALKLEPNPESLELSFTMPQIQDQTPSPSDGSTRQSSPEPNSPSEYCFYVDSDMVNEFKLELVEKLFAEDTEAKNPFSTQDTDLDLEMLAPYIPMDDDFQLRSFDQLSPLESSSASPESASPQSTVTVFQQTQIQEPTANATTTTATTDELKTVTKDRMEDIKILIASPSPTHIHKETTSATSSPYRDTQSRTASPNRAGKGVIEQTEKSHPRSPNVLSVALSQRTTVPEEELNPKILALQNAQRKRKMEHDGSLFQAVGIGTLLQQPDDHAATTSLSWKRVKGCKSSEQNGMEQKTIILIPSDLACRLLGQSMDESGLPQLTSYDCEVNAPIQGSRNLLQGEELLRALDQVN
# Outline: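 Transient MRTU transfection of human HepG2 liver cells, 24 h compound treatment, then total RNA isolation, oligo(dT) reverse transcription, PCR amplification, fluorescent labelling and capillary electrophoresis of reporter fragments. Gain or loss relative to DMSO.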
# [6] = target: Hepatocyte nuclear factor 6 (Homo sapiens) (UniProt Q9UBC0); test: ATG_HNF6_CIS: Attagene CIS-FACTORIAL HepG2 Assay for human Hepatocyte Nuclear Factor 6 (HNF6) (AID 2282952); details: HepG2 Attagene cis-factorial HNF6 reporter transcription; actives raise or lower the signal
# Sequence of Hepatocyte nuclear factor 6 (Homo sapiens) (Q9UBC0 whole entry, looked up): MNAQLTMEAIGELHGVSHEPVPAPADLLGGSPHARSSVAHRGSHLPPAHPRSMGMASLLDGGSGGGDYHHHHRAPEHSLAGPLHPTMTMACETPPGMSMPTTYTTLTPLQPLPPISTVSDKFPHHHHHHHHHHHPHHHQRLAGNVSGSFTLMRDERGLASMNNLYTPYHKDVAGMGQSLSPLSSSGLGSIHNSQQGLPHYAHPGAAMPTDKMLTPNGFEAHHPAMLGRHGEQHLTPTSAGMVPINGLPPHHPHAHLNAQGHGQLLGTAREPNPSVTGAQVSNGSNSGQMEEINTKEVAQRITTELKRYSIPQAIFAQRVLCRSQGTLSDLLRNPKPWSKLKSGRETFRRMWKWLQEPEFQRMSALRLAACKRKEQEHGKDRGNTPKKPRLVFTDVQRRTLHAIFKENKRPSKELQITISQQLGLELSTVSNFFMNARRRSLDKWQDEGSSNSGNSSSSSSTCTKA
# Outline: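 Cells are HepG2 carrying transiently transfected cis-promoter reporter units. Treatment lasts 24 h, after which reporter transcripts are reverse-transcribed, amplified, FAM-labelled and sized by capillary electrophoresis. DMSO serves as baseline.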
# [7] = target: Heat shock factor protein 1 (Homo sapiens) (UniProt Q00613); test: ATG_HSE_CIS: Attagene CIS-FACTORIAL HepG2 Assay for human Heat Shock Transcription Factor 1 (HSE) (AID 2282953); details: HepG2 HSE cis-reporter, Attagene RNA transcription; actives raise or lower the signal
# Sequence of Heat shock factor protein 1 (Homo sapiens) (Q00613 whole entry, looked up): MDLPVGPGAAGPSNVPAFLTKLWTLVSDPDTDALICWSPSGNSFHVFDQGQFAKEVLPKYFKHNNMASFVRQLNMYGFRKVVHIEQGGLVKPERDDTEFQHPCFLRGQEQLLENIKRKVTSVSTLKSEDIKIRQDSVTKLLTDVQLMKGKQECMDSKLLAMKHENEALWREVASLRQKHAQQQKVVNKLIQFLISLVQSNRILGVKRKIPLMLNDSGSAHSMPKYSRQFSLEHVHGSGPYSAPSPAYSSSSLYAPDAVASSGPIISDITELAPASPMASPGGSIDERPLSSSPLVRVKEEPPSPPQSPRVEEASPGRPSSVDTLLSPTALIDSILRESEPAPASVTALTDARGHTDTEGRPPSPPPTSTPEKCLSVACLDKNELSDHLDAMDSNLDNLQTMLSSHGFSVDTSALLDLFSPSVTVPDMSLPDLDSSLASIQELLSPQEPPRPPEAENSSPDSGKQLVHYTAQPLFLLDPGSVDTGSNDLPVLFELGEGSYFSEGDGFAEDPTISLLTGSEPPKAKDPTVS
# Outline: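 After a 24 h incubation with test chemical, transfected HepG2 cells were harvested for RNA; reporter transcripts were measured by RT-PCR and capillary electrophoresis. Values reflect gain or loss of signal relative to DMSO.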
# [8] = ATG_MRE_CIS: Attagene CIS-FACTORIAL HepG2 Assay for human Metal Responsive Element (MRE) (AID 2282954); details: HepG2 MRE cis-reporter transcription, Attagene multiplex; actives raise or lower the signal
# Outline: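 Step one: transfect HepG2 with cis-regulated reporter units. Step two: dose 24 h. Step three: isolate RNA, RT-PCR, 6-FAM label, HpaI digest, capillary electrophoresis. Fit bidirectionally to DMSO.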
# [9] = ATG_PBREM_CIS: Attagene CIS-FACTORIAL HepG2 Assay for human Phenobarbital-responsive Enhancer Module (PBREM) (AID 2282955); details: HepG2 PBREM cis-reporter, Attagene multiplexed transcription; actives raise or lower the signal
# Outline: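 Endogenous transcription factors in human liver HepG2 cells drive a PBREM cis-element reporter, whose transcript level after 24 h treatment is quantified by RT-PCR with capillary electrophoresis; activity fitted in both directions against DMSO.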
SMILES,outcome [1],outcome [2],outcome [3],outcome [4],outcome [5],outcome [6],outcome [7],outcome [8],outcome [9],AC50 [2],AC50 [7],AC50 [8],AC50 [1],AC50 [5],AC50 [9]
BrCc1cccc(Oc2ccccc2)c1,inactive,inactive,inactive,inactive,inactive,inactive,inactive,inactive,inactive,–,–,–,–,–,–
CCOc1ccc(N=Nc2ccc(C=Cc3ccc(N=Nc4ccc(OCC)cc4)cc3S(=O)(=O)O)c(S(=O)(=O)O)c2)cc1,inactive,inactive,inactive,inactive,inactive,inactive,inactive,inactive,inactive,–,–,–,–,–,–
CCCCCCCC(=O)OCC(O)CO (configuration not stated),inactive,inactive,inactive,inactive,inactive,inactive,inactive,inactive,inactive,–,–,–,–,–,–
Nc1ccc2c(O)cc(S(=O)(=O)O)cc2c1,inactive,inactive,inactive,inactive,inactive,inactive,inactive,inactive,inactive,–,–,–,–,–,–
c1ccc2cc(Nc3ccc(Nc4ccc5ccccc5c4)cc3)ccc2c1,inactive,inactive,inactive,inactive,inactive,inactive,inactive,inactive,inactive,–,–,–,–,–,–
[O-]n1ccccc1=S.[O-]n1ccccc1=S.[Zn+2],inactive,–,inactive,inactive,inactive,inactive,–,–,inactive,1.07 µM (active),0.937 µM (active),0.923 µM (active),–,–,–
NCc1ccco1,inactive,inactive,inactive,inactive,inactive,inactive,inactive,inactive,inactive,–,–,–,–,–,–
CC1=C(Br)C(=O)C(Br)=C/C1=C(/c1ccccc1S(=O)(=O)O)c1cc(Br)c(O)c(Br)c1C,inactive,inactive,inactive,inactive,inactive,inactive,inactive,inactive,inactive,–,–,–,–,–,–
CCc1ccc(O)cc1,inactive,inactive,inactive,inactive,inactive,inactive,inactive,inactive,inactive,–,–,–,–,–,–
CCCSc1ccc2nc(NC(=O)OC)[nH]c2c1,inactive,inactive,inactive,inactive,inactive,inactive,inactive,inactive,inactive,–,–,–,–,–,–
CCCCCCCC/C=C\CCCCCCCC(=O)OCC,inactive,inactive,inactive,inactive,inactive,inactive,inactive,inactive,inactive,–,–,–,–,–,–
COC(CC(C)CCCC(C)(C)O)OC (configuration not stated),inactive,inactive,inactive,inactive,inactive,inactive,inactive,inactive,inactive,–,–,–,–,–,–
CCCCCC(C)=O,inactive,inactive,inactive,inactive,inactive,inactive,inactive,inactive,inactive,–,–,–,–,–,–
C=CC(=O)OCCC#N,–,–,inactive,inactive,–,inactive,–,–,inactive,70 µM (active),170 µM (active),86.2 µM (active),64.2 µM (active),56.6 µM (active),–
CCOC(=O)C1OC1c1ccccc1 (configuration not stated),inactive,–,inactive,inactive,inactive,inactive,inactive,inactive,inactive,33.5 µM (active),–,–,–,–,–
CC(C)CCCCCCCCCCCCCCC(=O)O,inactive,inactive,inactive,inactive,inactive,inactive,inactive,inactive,inactive,–,–,–,–,–,–
CCCC(=O)c1ccccc1,inactive,inactive,inactive,inactive,inactive,inactive,inactive,inactive,inactive,–,–,–,–,–,–
CCOCCOCCOCC,inactive,inactive,inactive,inactive,inactive,inactive,inactive,inactive,inactive,–,–,–,–,–,–
CC(=O)O[C@@H]1C[C@@H]2CC[C@@]1(C)C2(C)C,inactive,inactive,inactive,inactive,inactive,inactive,inactive,inactive,inactive,–,–,–,–,–,–
C=CCOC(=O)CCCCCC,inactive,inactive,inactive,inactive,inactive,inactive,inactive,inactive,inactive,–,–,–,–,–,–
CC1(C)CCC[C@]2(C)[C@H]3CCO[C@]3(C)CC[C@@H]12,inactive,inactive,inactive,inactive,inactive,inactive,–,inactive,inactive,–,178 µM (active),–,–,–,–
C=CCN(CC=C)CC=C,inactive,inactive,inactive,inactive,inactive,inactive,inactive,–,inactive,–,–,–,–,–,–
CC(CN=Cc1ccccc1O)N=Cc1ccccc1O (configuration not stated),inactive,inactive,inactive,inactive,–,inactive,inactive,–,inactive,–,–,–,–,72.3 µM (active),–
C=C(C)C(=O)OCCOCCOCCOC(=O)C(=C)C,inactive,inactive,inactive,inactive,inactive,inactive,inactive,inactive,inactive,–,–,–,–,–,–
CCO/C=C1\N=C(c2ccccc2)OC1=O,inactive,inactive,inactive,inactive,inactive,inactive,inactive,–,inactive,–,–,–,–,–,–
C=CCCCCCCCCCC,inactive,inactive,inactive,inactive,inactive,inactive,inactive,inactive,inactive,–,–,–,–,–,–
CC(O)C1CCCCC1 (configuration not stated),inactive,inactive,inactive,inactive,inactive,inactive,inactive,inactive,inactive,–,–,–,–,–,–

SMILES,outcome [1],outcome [2],outcome [3],outcome [4],outcome [5],outcome [6],outcome [7],outcome [8],outcome [9],AC50 [2],AC50 [7],AC50 [8],AC50 [1],AC50 [5],AC50 [9]
O=C1c2ccccc2C(=O)c2c(O)ccc(O)c21,inactive,inactive,inactive,inactive,inactive,inactive,inactive,inactive,inactive,–,–,–,–,–,–
CC1(C)COCN1,inactive,inactive,inactive,inactive,inactive,inactive,inactive,inactive,inactive,–,–,–,–,–,–
Cc1ccc2c(c1)C(=O)OC2=O,inactive,inactive,inactive,inactive,inactive,inactive,inactive,inactive,inactive,–,–,–,–,–,–
Cc1ccc(OC(=O)c2ccccc2O)cc1,inactive,inactive,inactive,inactive,inactive,inactive,inactive,inactive,inactive,–,–,–,–,–,–
C#CC(C)(O)CC(C)C (configuration not stated),inactive,inactive,inactive,inactive,inactive,inactive,inactive,inactive,inactive,–,–,–,–,–,–
Cc1cc(C)nc(NS(=O)(=O)c2ccc(N)cc2)n1,inactive,inactive,inactive,inactive,inactive,inactive,inactive,inactive,inactive,–,–,–,–,–,–
CCCCCCC(CO)CCCC (configuration not stated),inactive,inactive,inactive,inactive,inactive,inactive,inactive,inactive,inactive,–,–,–,–,–,–
COc1ccc(CCO)cc1,–,inactive,inactive,inactive,inactive,inactive,inactive,inactive,inactive,–,–,–,183 µM (active),–,–
O=C(O)c1cc(C(=O)O)cc([N+](=O)[O-])c1,inactive,inactive,inactive,inactive,inactive,inactive,inactive,inactive,inactive,–,–,–,–,–,–
Oc1c(Cl)cc(Cl)c(Cl)c1Cc1c(O)c(Cl)cc(Cl)c1Cl,inactive,–,inactive,inactive,–,inactive,–,–,–,6 µM (active),17.1 µM (active),9.9 µM (active),–,8.52 µM (active),1.12 µM (active)
CC(C)OCCO,inactive,inactive,inactive,inactive,inactive,inactive,inactive,inactive,inactive,–,–,–,–,–,–
CN(C)C(=O)Nc1ccc(Oc2ccc(Cl)cc2)cc1,inactive,inactive,inactive,inactive,inactive,inactive,–,–,inactive,–,181 µM (active),–,–,–,–
COc1cc(C(C)C)ccc1C,inactive,inactive,inactive,inactive,inactive,inactive,inactive,inactive,inactive,–,–,–,–,–,–
COC(=O)c1cccnc1,inactive,inactive,inactive,inactive,inactive,inactive,inactive,inactive,inactive,–,–,–,–,–,–
OC[C@H]1O[C@@H]2O[C@H]3[C@H](O)[C@@H](O)[C@@H](O[C@H]4[C@H](O)[C@@H](O)[C@@H](O[C@H]5[C@H](O)[C@@H](O)[C@@H](O[C@H]6[C@H](O)[C@@H](O)[C@@H](O[C@H]7[C@H](O)[C@@H](O)[C@@H](O[C@H]8[C@H](O)[C@@H](O)[C@@H](O[C@H]9[C@H](O)[C@@H](O)[C@@H](O[C@H]1[C@H](O)[C@H]2O)O[C@@H]9CO)O[C@@H]8CO)O[C@@H]7CO)O[C@@H]6CO)O[C@@H]5CO)O[C@@H]4CO)O[C@@H]3CO,inactive,inactive,inactive,inactive,inactive,inactive,inactive,inactive,inactive,–,–,–,–,–,–
CC(C)=CCCC(C)CCOC=O (configuration not stated),inactive,inactive,inactive,inactive,inactive,inactive,inactive,inactive,inactive,–,–,–,–,–,–
ClC(c1ccccc1)(c1ccccc1)c1ccccc1,inactive,inactive,inactive,inactive,inactive,inactive,inactive,inactive,inactive,–,–,–,–,–,–
O=C(c1ccccc1)C(O)c1ccccc1 (configuration not stated),inactive,inactive,inactive,inactive,inactive,inactive,inactive,inactive,inactive,–,–,–,–,–,–
C=CC(=C)CCCC(C)(C)OC(C)=O,inactive,inactive,inactive,inactive,inactive,inactive,inactive,inactive,inactive,–,–,–,–,–,–
COCCOCCOCCO,inactive,inactive,inactive,inactive,inactive,inactive,inactive,inactive,inactive,–,–,–,–,–,–
O=Cc1ccccc1S(=O)(=O)O,inactive,inactive,inactive,inactive,inactive,inactive,inactive,–,inactive,–,–,–,–,–,–
ON=C1CCCCC1,inactive,inactive,inactive,inactive,inactive,inactive,inactive,inactive,inactive,–,–,–,–,–,–
C=C(C#N)C(=O)OCC,inactive,–,inactive,inactive,inactive,inactive,–,inactive,inactive,169 µM (active),144 µM (active),–,–,–,–
O=CCc1ccccc1,inactive,inactive,inactive,inactive,inactive,inactive,inactive,inactive,inactive,–,–,–,–,–,–
CC1=CC[C@@]23C[C@@H]1C(C)(C)[C@@H]2CC[C@H]3C,inactive,inactive,inactive,inactive,inactive,inactive,inactive,inactive,inactive,–,–,–,–,–,–
C=C[Si]1(C)O[Si](C)(C=C)O[Si](C)(C=C)O[Si](C)(C=C)O1 (configuration not stated),inactive,inactive,inactive,inactive,inactive,inactive,inactive,inactive,inactive,–,–,–,–,–,–
